DT40 TDP1 no CPT – qHTS for Inhibitors of human tyrosyl-DNA phosphodiesterase 1 (TDP1): qHTS in cells in absence of CPT; DT40 Tdp1-/- hTDP1 cells, no CPT, ATP luminescence, 48 h; Potency, µM (doses to about 46.2 µM), for inactives: top-dose activity change, negative = growth inhibition, actives largely listed as inhibitors; hit rate 15% among 420,000; note: potency is the fitted concentration of half-maximal effect; nearly all actives have a fitted effect of over 55% in size
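Seeded 400 DT40-hTDP1 cells/well (vehicle DMSO, no 20 nM CPT); pinned compounds; ≥48 hr at 37 °C; CellTiter-Glo luminescence as viability measure.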
IL1B secr inh – qHTS for Inhibitors of Inflammasome Signaling: IL-1-beta AlphaLISA Primary Screen. THP-1 LPS/ATP IL-1B secretion, AlphaLISA, 16 h; stronger effect = lower value. activity change, % at 57.5 µM. hit rate 4.7% among 360,000; in the data active = activity change below about -50%; inconclusive = mostly about -30% to -49%
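THP-1 cells pretreated 1 hr with compounds (up to 57.5 uM final), then stimulated with LPS (250 ng/mL final) plus ATP (1.25 mM final); secreted IL-1B measured by AlphaLISA after 16 hr, decreased signal indicating inhibition.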
HT1080-NT tox – qHTS for induction of synthetic lethality in tumor cells producing 2HG: qHTS for the HT-1080-NT fibrosarcoma cell line. Potency, µM (series often up to 46.1 µM), for inactives: top-dose activity, negative = less viability, usual class: cytotoxic. hit rate 1.6% among 360,000. AID 686970, 2013. HT-1080-NT fibrosarcoma viability, CellTiter-Glo ATP luminescence, 48 h;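 note: NT is the 2HG producing partner of a matched IDH1 knockdown line; potency is the fitted concentration of half-maximal effect; 0% = DMSO-treated cells and -100% = media-only wells without cells; nearly all actives have a fitted effect of over 55% in size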
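HT-1080-NT fibrosarcoma cells (2HG-overproducing), 750 cells/well in RPMI with 5% FBS, dosed after 2 h and incubated 48 h at 37C. CellTiter-Glo luminescence normalized to DMSO and no-cell wells; concentration-response curves fitted and classed.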
HT1080 IDH1KD tx – qHTS for induction of synthetic lethality in tumor cells producing 2HG: qHTS for the HT-1080-IDH1KD cell line | hit rate 2% among 360,000 | Potency, µM (highest dose often 46.1 µM), for inactives: at the top dose activity, negative = toxicity, most hits filed as cytotoxic | HT-1080 IDH1 knockdown viability, ATP luminescence, 48 h | AID 686971, 2013;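 note: potency is the fitted concentration of half-maximal effect; 0% = DMSO wells and -100% = cell-free medium wells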
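CellTiter-Glo luminescence after 48 h compound exposure at 37 degrees C of IDH1-knockdown HT-1080 cells in 5% FBS RPMI. %Activity scaled between DMSO wells and cell-free media wells, with curves fitted and assigned curve classes.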
DT40 TDP1 CPT – qHTS for Inhibitors of human tyrosyl-DNA phosphodiesterase 1 (TDP1): qHTS in cells in presence of CPT | chicken DT40 Tdp1-/-;hTDP1 cells + 20 nM CPT, ATP luminescence, 48 h | Potency, µM (series often up to 46.2 µM), for the others: at the top dose activity change, negative = growth inhibition, hits mostly inhibitors | hit rate 12% among 420,000; note: potency is the fitted concentration of half-maximal effect; nearly all actives have a fitted effect of over 55% in size
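Chicken DT40 Tdp1-/- cells complemented with human TDP1, 400 cells/well, exposed to compounds plus 20 nM camptothecin for at least 48 h at 37 C; viability read as ATP content by CellTiter-Glo luminescence.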
Numbers without * were called inactive; u = inconclusive; x = no result given; [ ] = another dose, or the depositor's remark. This is a sample that favours compounds with a hit; in the whole collection about 19% have one here. Unless noted, calls come from the whole dose curve; as a rule, active = well fitted curve in the direction sought with a large enough effect; inconclusive = small, poorly fitted or top-dose-only effect, or another doubt; inactive = no such curve, though single readings can be large; an effect the other way counts as inactive or inconclusive. Unless noted, % is set by controls: 0 for no effect and ±100 for the full control effect.

SMILES | DT40 TDP1 no CPT | IL1B secr inh | HT1080-NT tox | HT1080 IDH1KD tx | DT40 TDP1 CPT
Cc1ccc(S(C)(=O)=NS(=O)(=O)c2cccc3nsnc23)cc1 (stereo unspecified) | -8.4% | -53.2* | -0.1% | 3.9% | -11.2%
CC(=O)c1ccc(F)c(-c2cc(C)cc3c2OC(CNC(=O)c2csc(C)n2)C3)c1 (stereo unspecified) | 20.6µM* | x | x | x | 7.5%[9.04 µM]
Cc1cccc(-n2c(C)nc3c(cnn3-c3ccc(F)cc3)c2=O)c1 | 9.2µM* | u | -15.1% | -17.4% | 18.4µM*
O=C(Nc1cccc(Cl)c1)c1cc(S(=O)(=O)N2CCOCC2)cs1 | -26.1% | -5.8 | -24.3% | 0.5% | u
COc1cc(C2c3c(-c4cc(C)ccc4O)n[nH]c3C(=O)N2Cc2cccnc2)cc(OC)c1OC (stereo unspecified) | -11.2% | x | x | x | 7.4%
